# Results filed as inconclusive are left out. Entries that show only a call come without a potency. Calls of active or inactive are those of the source. Calls come from the whole dose curve; as a rule, active = well fitted cell-killing curve with a large enough effect; inconclusive = small, poorly fitted or top-dose-only effect; inactive = no such curve, though single readings can be large or run the other way.
# Assay: qHTS of pediatric cancer cell lines to identify multiple opportunities for drug repurposing: Primary screen for NB-EBc1 cells (AID 1347095)
# Settings: NB-EBc1 neuroblastoma viability, CellTiter-Glo luminescence, 48 h; series mostly up to 46 µM
# Description: Drug repurposing or repositioning has been offered as a strategy for drug development in oncology programs. This approach has special potential for childhood cancers and other rare or orphan diseases, where the expected return on new drug development has been a disincentive to pharmaceuticals. […] In this project we exploit the poly-pharmacology of drugs to discover new indications via phenotypic screening of a panel of 19 well-characterized cell lines derived from solid tumors seen in children and adolescents. The goal is to identify approved drugs with previously unrecognized anticancer properties that has the potential to reveal new mechanisms and biological processes involved in carcinogenesis or drug resistance. We employed a titration-based paradigm (quantitative high-throughput screening or qHTS), where all compounds were tested at multiple concentrations for their effect on cell viability. Concentration-response curves (CRCs) were derived directly from the primary screen, and both potency and efficacy values were used to identify compounds with robust bioactivity profiles. We screened the NIH Chemical Genomics Center (NCGC) Pharmaceutical Collection (NPC) and Mechanism Interrogation Plate (MIPE) small molecule collections of approved and investigational compounds against these cell lines; and measured metabolically active cells after 48 hours of compound treatment as a proxy for cell viability. […] Assay Submitter: Nathalia J. Martinez, National Center for Advancing Translational Sciences, National Institutes of Health, Rockville, MD, USA; email: natalia.martinez@nih.gov Shen, M et al. Quantitative high-throughput phenotypic screening of pediatric cancer cell lines identifies multiple opportunities for drug repurposing. Oncotarget 2017 Dec 19;9(4):4758-4772. PMID 29435139.
# The cells were obtained from University of North Carolina (UNC), Pediatric Preclinical Testing Program (PPT), and Coriell Institute (CI). qHTS cell viability assay: Cells were assayed in growth media at a density of 500-1,000 cells/well. Five microliters of cells were dispensed into 1,536-well, white, solid-bottom, TC-treated plates (Greiner Bio One) using a multidrop dispenser and incubated at 37 degrees C, 5% CO2, under a humidified atmosphere for 5 hours. Twenty-three nanoliters of compounds and controls (neutral control DMSO or positive control bortezomib at final concentration of 2.3 µM) were subsequently transferred by Kalypsys pintool. For primary screens, the MIPE collection was tested at 11-point dilutions (final concentrations range from 0.78 nM to 46 µM) and the NPC collection at 8-point dilutions (final concentrations range from 0.59 nM to 46 µM). Compounds tested in follow-up screens were assayed at 11-point dilutions. Cells were incubated for 48 hours, followed by addition of 3 µL of CellTiter-Glo (Promega). After a 15 min incubation at room temperature, samples were analyzed for luminescence intensity using a ViewLux High-throughput CCD imager equipped with clear filters.
# Potency is the fitted concentration of half-maximal effect.
row,SMILES,Potency
1,CC[C@]1(O)C[C@@H]2CN(CCc3c([nH]c4ccccc34)[C@@](C(=O)OC)(c3cc4c(cc3OC)N(C)[C@H]3[C@@](O)(C(=O)OC)[C@H](OC(C)=O)[C@]5(CC)C=CCN6CC[C@]43[C@@H]65)C2)C1,0.188 µM (active)
2,CC1(C)CCC[C@@]2(C)[C@@H]1CC[C@@]1(C)OC(=O)C[C@H]21,inactive
3,N#C[C@H]1C[C@H]2C[C@@H]2N1C(=O)[C@@H](N)C12CC3CC(CC(O)(C3)C1)C2,inactive
4,CCOC1OC(=O)C[C@H]1NC(=O)[C@@H]1CCCN1C(=O)[C@@H](NC(=O)c1ccc(N)c(Cl)c1)C(C)(C)C (stereo not given in full),8.33 µM (active)
5,Cc1cccc(C)c1OCC(C)N (stereo not given),inactive
6,CC(C)OC(=O)CCCC=CC[C@@H]1[C@H](C=C[C@@H](O)COc2cccc(C(F)(F)F)c2)[C@H](O)C[C@@H]1O,23.5 µM (active)
7,O=c1cc(-c2ccccc2)oc2cc(O)cc(O)c12,inactive
8,CN(C)CCC(c1ccccc1)c1ccccn1 (stereo not given),inactive
9,O=C(O)[C@H]1O[C@H](Oc2cc3oc(-c4ccccc4)cc(=O)c3c(O)c2O)[C@H](O)[C@@H](O)[C@H]1O,inactive
10,N#CC(=C(N)Sc1ccccc1N)C(C#N)=C(N)Sc1ccccc1N,inactive
11,Clc1cc(Cl)cc(CNc2ncncc2-c2ccc3c(c2)OCO3)c1,11.8 µM (active)
12,Cc1ccc([C@@H]2O[C@H](CO)[C@@H](O)[C@H](O)[C@@H]2O)cc1Cc1ccc(-c2ccc(F)cc2)s1,inactive
13,COCCOC(=O)C1=C(C)NC2=C(C(=O)CC(c3ccccc3OC)C2)C1c1cccc(O)c1 (stereo not given),18.7 µM (active)
14,COc1ccc(-c2coc3cc(O)ccc3c2=O)cc1,inactive
15,COc1cc(O)c2c(c1)C(=O)c1cc(C)cc(O)c1C2=O,inactive
16,OC[C@H]1O[C@@H](Oc2cc(O)cc(C=Cc3ccc(O)cc3)c2)[C@H](O)[C@@H](O)[C@H]1O,inactive
17,CO[C@H]1C=CO[C@@]2(C)Oc3c(C)c(O)c4c(O)c(c5c(c4c3C2=O)NC2(CCN(CC(C)C)CC2)N=5)=NC(=O)C(C)=CC=C[C@H](C)[C@H](O)[C@@H](C)[C@@H](O)[C@@H](C)[C@H](OC(C)=O)[C@H]1C,inactive
18,CC(C)NCC(O)COc1cccc2[nH]ccc12 (stereo not given),inactive
19,Cc1ccc(C(C)(O)c2nc3ccccc3s2)c(C)c1 (stereo not given),1.32 µM (active)
20,CCCCCNC(=O)N1CCC(CN(Cc2ccc(Cl)cc2)Cc2ccc([N+](=O)[O-])s2)C1 (stereo not given),26.4 µM (active)

row,SMILES,Potency
1,NC(=O)c1cnc(-c2ccc(C3(N)CCC3)cc2)c(-c2ccccc2)c1,inactive
2,COc1ccccc1N1CCN(CCCNc2cc(=O)n(C)c(=O)n2C)CC1,inactive
3,Cc1nnc(C(C)C)n1C1C[C@H]2CC[C@@H](C1)N2CC[C@H](NC(=O)C1CCC(F)(F)CC1)c1ccccc1 (stereo not given in full),inactive
4,C[C@@H]1CCN(C(=O)CC#N)C[C@H]1N(C)c1ncnc2[nH]ccc12,inactive
5,COc1cc2c(cc1OC)CN(CCc1ccc(NC(=O)c3cc(OC)c(OC)cc3NC(=O)c3cnc4ccccc4c3)cc1)CC2,inactive
6,CN(C)CCC=C1c2ccccc2COc2ccc(CC(=O)O)cc21,inactive
7,CC[C@H]1OC(=O)[C@H](C)[C@@H](O[C@H]2C[C@@](C)(OC)[C@@H](O)[C@H](C)O2)[C@H](C)[C@@H](O[C@@H]2O[C@H](C)C[C@H](N(C)C)[C@@H]2O)[C@](C)(O)C[C@@H](C)CN(C)[C@H](C)[C@@H](O)[C@]1(C)O,inactive
8,CC1(C)S[C@H]2[C@H](NC(=O)[C@@H](N)c3ccc(O)cc3)C(=O)N2[C@@H]1C(=O)O,16.6 µM (active)
9,O=C1C(Cl)=C(NCCN2CCOCC2)C(=O)c2ncccc21,4.69 µM (active)
10,NC(=O)c1cccc2[nH]c(-c3ccc([C@H]4CCCN4)cc3F)nc12,18.7 µM (active)
11,Nc1ncnc2c1ncn2[C@@H]1O[C@@H](CO)[C@H](O)[C@H]1O,inactive
12,O=C(O)c1ccccc1C(=O)Nc1ccc(-c2ccccc2)cc1,inactive
13,NC(N)=Nc1nc(CSCC/C(N)=N/S(N)(=O)=O)cs1,inactive
14,Cc1ccn(-c2ccc(-c3ncco3)cc2)c(=O)c1-c1ccc2nc(N)ncc2c1,inactive
15,O=c1c(-c2ccc(O)cc2)coc2cc(O[C@@H]3O[C@H](CO)[C@H](O)[C@H](O)[C@H]3O)ccc12,inactive
16,COC(=O)[C@@H]1[C@H]2C[C@H]3c4[nH]c5ccccc5c4CCN3C[C@@H]2CC[C@@H]1O,inactive
17,COCCCCC(=NOCCN)c1ccc(C(F)(F)F)cc1,inactive
18,O=C(Nc1ccccc1-c1cn2c(CN3CCNCC3)csc2n1)c1cnc2ccccc2n1,inactive
19,NC(=O)c1ccc2nc(-c3ccc(Oc4ccc(Cl)cc4)cc3)[nH]c2c1,inactive
20,O=c1ccn([C@@H]2O[C@H](CO)[C@H](O)[C@H]2O)c(=O)[nH]1,inactive
